Hits are enriched below; roughly 1.8% of the tested compounds scored in any of these assays.
GALR2 ag – GALR2 (human) receptor agonism; activation, % (concentration not given with the values); GALR2-expressing cells, agonist activation read-out; 140,000 tested, 0.48% active; O43603; in the data active = activation above about 5%, passing the limit was not always enough;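 also: 0% = vehicle buffer wells and 100% = reference agonist at full effect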
Target sequence (O43603 whole entry, looked up): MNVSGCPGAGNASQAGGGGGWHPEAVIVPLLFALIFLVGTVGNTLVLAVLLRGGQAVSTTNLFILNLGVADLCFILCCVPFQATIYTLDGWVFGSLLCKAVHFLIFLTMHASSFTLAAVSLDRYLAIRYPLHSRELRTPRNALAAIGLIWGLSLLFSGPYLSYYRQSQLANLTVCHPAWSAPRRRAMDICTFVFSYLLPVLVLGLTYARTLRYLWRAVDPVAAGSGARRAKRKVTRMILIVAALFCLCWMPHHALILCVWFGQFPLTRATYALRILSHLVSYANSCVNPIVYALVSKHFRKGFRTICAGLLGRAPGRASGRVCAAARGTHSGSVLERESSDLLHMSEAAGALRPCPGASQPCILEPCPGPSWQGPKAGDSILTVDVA
MRP resist rev – reverses drug resistance mediated by MRP; AID 602; differential viability (reversal), % at 10 µM; 85,000 tested, 0.04% active; H69AR cells + 2 uM doxorubicin, CellTiter-Glo, 72 h;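 active = viability drop by adding the cancer drug above about 55%, with treated viability meeting a 40% cutoff, limit read from the data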;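 also: viability without doxorubicin minus viability with 2 µM doxorubicin for each compound; larger differential means the compound sensitizes cells more to doxorubicin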
S1P2 ag – S1P2 (human) receptor agonism; activation, % at 4.5 µM; S1P2-expressing cell line, agonist reporter read-out; 97,000 tested, 0.46% active; O95136; AID 729; in the data active = activation above about 16%;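 also: 0% = vehicle low control and 100% = maximal reference agonist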
GALR2 blocker – GALR2 (human) receptor antagonism. 140,000 tested, 0.39% active. inhibition, % at 4 µM. AID 828. GALR2-expressing cells, antagonist mode;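 also: cells stimulated with galanin 1-16 at roughly its EC80; 0% = agonist challenge control and 100% = basal control without agonist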
MRP-1 activ – activators of MRP-1. H69AR cells + doxorubicin, viability rescue, CellTiter-Glo. 140,000 tested, 0.61% active. AID 799. viability increase, % at 10 µM;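 active = viability gain under doxorubicin at or above a set limit, the compound median plus 3 SD, cut at about 4.7% in these data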;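 also: MRP-1 overexpressing cells given doxorubicin 25 µM after compound pretreatment; 18-22 h compound pretreatment then 72 h with doxorubicin before readout; 0% = doxorubicin-only wells and 100% = vehicle-treated cells without doxorubicin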
S1P2 antag – antagonists of human S1P2 receptor | O95136 | cell-based S1P2 antagonist assay, inhibition at 5 uM | inhibition, % at 5 µM | 97,000 tested, 0.21% active | AID 736; in the data active = inhibition above about 45%;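 also: CRE beta-lactamase reporter cells expressing human S1P2 stimulated with S1P; 0% = agonist at EC80 alone and 100% = agonist plus reference antagonist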
GALR2 ant conf – GALR2 (human) antagonism confirmed. shares compounds with GALR2 blocker. GALR2-expressing cells, antagonist mode, inhibition. inhibition, % at 4 µM. 480 tested, 60% active;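 also: cells stimulated with galanin at about its EC80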
BLA inh counter – counter-screen for GALR2 antagonists: beta-lactamase reporter inhibitors; shares compounds with GALR2 blocker; CHO NFAT-BLA reporter, beta-lactamase FRET, thapsigargin-stimulated; inhibition, % at 4.2 µM; 480 tested, 36% active; AID 867;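 active = inhibition above the mean inhibition across tested compounds plus 3 SD, cut at about 27% in these data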;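 also: 0% = 500 nM thapsigargin stimulated wells and 100% = unstimulated BSA only wells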
Starred values were filed as active, the others as inactive; / = no result given. Rule as the data show it, unless noted: active = inhibition above about 27%; inactive = the rest.

SMILES	GALR2 ag	MRP resist rev	S1P2 ag	GALR2 blocker	MRP-1 activ	S1P2 antag	GALR2 ant conf	BLA inh counter
NC(=O)CSCc1nc2ccccc2s1	-2.8	0.9	-3.5	30.6*	-1.5	-15.6	5.0	2.5
CC(=O)c1c(C)[nH]c(C(=O)COC(=O)c2cc(S(=O)(=O)N(C)c3ccccc3)ccc2Cl)c1C	-1.2	/	/	28.0*	-1.6	/	13.5	1.5
O=C(CCl)N(c1ccccc1)c1c[nH]c2ccccc12	-2.9	0.0	-8.2	36.9*	-6.7	27.4	38.2*	18.4
CCOC(=O)NS(=O)(=O)c1ccc(CCNC(=O)c2cc(C)on2)cc1	-0.8	/	/	6.9	-0.5	/	/	/
CN(C)c1ccc(-c2nn3c(-c4ccccc4Cl)nnc3s2)cc1	4.6	-39.4	-4.0	-11.0	-0.9	-30.0	/	/
O=C(CCn1c(=O)[nH]c2ccsc2c1=O)N1CCN(c2cccc(Cl)c2)CC1	-1.5	-22.2	-4.2	0.4	-2.9	24.1	/	/
Cc1cc(=O)oc2cc(OCC(=O)Nc3cccc(S(=O)(=O)N(C)C)c3)ccc12	-1.0	/	/	16.0	-2.4	/	/	/
CCOC(=O)c1ccc(N2C(=O)CC(N3CCC(O)(c4ccc(Br)cc4)CC3)C2=O)cc1 (stereo not given)	4.5	-0.8	-7.6	29.8*	-0.4	46.4*	39.6*	3.3
Cc1cnc(-c2nnc(N(C)C(=O)c3ccncc3)s2)cn1	/	-13.8	/	/	/	/	/	/
Cc1c(C(=O)N2CCCc3ccccc32)oc2ccc(S(=O)(=O)N3CCOCC3)cc12	0.0	-14.2	-7.0	-0.6	-3.0	-9.3	/	/
CC(NC(=O)Nc1nnc(C(F)(F)F)s1)(C(F)(F)F)C(F)(F)F	-2.1	-6.2	-2.5	38.1*	-2.8	24.7	22.2	8.0
O=C(N/N=C/C(Br)=C/c1ccccc1)c1n[nH]c2c1CCC2	0.0	-27.1	0.1	37.4*	-3.2	14.6	33.3*	60.2*
CCOC(=O)N1CCN(c2nc(-c3ccco3)cc(C(F)(F)F)n2)CC1	-2.2	5.0	-4.5	-3.6	-0.6	11.4	/	/
CCOC(=O)c1ccc(NC(=S)N2CCSC2c2ccc(OC)cc2)cc1 (stereo not given)	1.0	/	/	-15.9	-0.7	/	/	/
CCN(CC)c1ccc2cc(-c3nc(-c4ccc(OC)cc4)cs3)c(=O)oc2c1	-4.0	/	/	78.1*	1.1	/	75.3*	85.0*
S=C(Nc1cccc(Cl)c1)Nc1cccc2cnccc12	-0.8	/	/	30.0*	-3.5	/	21.6	10.6
CN(C)CCCN1C(=O)c2cccc3c([N+](=O)[O-])ccc(c23)C1=O	0.8	/	/	56.4*	-4.9	/	47.8*	30.6*
Oc1ccccc1N=Nc1nc(-c2ccccc2)c(-c2ccccc2)[nH]1	-1.6	/	-3.5	29.1*	-3.8	8.9	33.5*	14.7
Cc1ccc(NC(=O)C2(c3ccccc3)CC2(Cl)Cl)cc1C (stereo not given)	-1.3	/	-6.5	-19.2	-0.6	15.2	/	/
O=C(c1cc(-c2ccco2)on1)N1CCN(C(c2ccccc2)c2ccccc2)CC1	-2.5	20.6	-12.9	11.8	-0.6	-14.2	/	/
CCN(CC)c1ccc(C(=O)OCc2cc(=O)oc3cc(O)ccc23)cc1	0.7	/	-4.3	-0.5	-6.6	-6.1	/	/
O=C1C=C(NC2=CC3OC(c4ccccc4)OCC3OC2=O)CCC1 (stereo not given)	-0.8	/	/	69.6*	1.1	/	84.1*	73.8*
Cc1cccc(-n2nc(C(=O)c3ccco3)cc(-c3nc4ccccc4[nH]3)c2=N)c1	-0.1	/	/	9.6	0.5	/	/	/
CC(=O)C1=C(c2ccc(Br)cc2)C(=O)c2ccccc2C1=O	-1.7	/	/	35.4*	-5.2	/	26.5	16.3
CCc1nc2ccccc2c(C(=O)OCC(=O)Nc2ccc(S(=O)(=O)N3CCOCC3)cc2)c1C	1.0	-34.9	/	2.5	-1.8	/	/	/
SMILES	GALR2 ag	MRP resist rev	S1P2 ag	GALR2 blocker	MRP-1 activ	S1P2 antag	GALR2 ant conf	BLA inh counter
COCCn1c(N)c(C(=O)NCC2CCCO2)c2nc3ccccc3nc21 (stereo not given)	5.0	-8.6	5.6	3.3	-1.4	-18.8	/	/
O=C1C=C(Nc2ccccc2O)c2ccccc2C1=O	-1.9	-1.1	-7.5	27.6*	-6.0	5.1	14.5	29.0*
CCc1ccc(C2=NN(S(C)(=O)=O)C(c3cccs3)C2)cc1 (stereo not given)	-0.2	-14.2	-1.8	-1.7	-0.5	-3.2	/	/
N#CC1=C(N)Nc2nc3ccccc3n2C1c1ccc(Cl)cc1 (stereo not given)	-0.7	/	/	31.9*	0.5	/	27.4*	45.9*
COc1ccc(NC(=O)/C(Cl)=C(/Cl)S(=O)(=O)Cc2ccc(C)cc2)cn1	-0.1	-0.9	-10.8	78.3*	-2.5	90.2*	92.7*	95.0*
CCOC(=S)SCC(=O)Nc1nc(-c2ccccc2)cs1	-1.2	/	/	2.6	-2.6	/	/	/
CCOC(=O)c1c(CN(C)C)n(-c2ccc(C)cc2)c2cc(Br)c(O)cc12	-1.7	/	/	-7.8	-3.8	/	/	/
O=c1c(Cl)c(NCCCO)cnn1-c1nc2ccccc2[nH]1	-2.6	0.3	-4.2	35.8*	-5.5	29.8	41.5*	37.2*
Cc1[nH]c2ccccc2c1/C=N/NC(=O)c1cc(-c2cccs2)[nH]n1	-0.8	/	/	28.4*	-1.9	/	19.7	5.0
CS(=O)(=O)c1nc(-c2ccco2)cc(C(F)(F)F)n1	2.9	/	-8.4	27.0*	-1.2	23.8	52.9*	43.5*
O=S(=O)(/N=C(/Nc1ccc(F)cc1F)c1ccccc1)c1ccc(Br)cc1	-0.8	/	/	-3.8	-1.4	/	/	/
Cc1ccccc1-n1c(CSC(=N)N)nc2ccccc2c1=O	-2.5	/	-5.3	30.6*	-1.4	-6.4	10.3	11.2
Nc1ccc2c(C(F)(F)F)cc(=O)oc2c1	1.6	-20.4	2.8	39.1*	-3.8	35.0	22.9	45.6*
Cc1ccccc1NC1=C/C(=N\S(=O)(=O)c2cccs2)c2ccccc2C1=O	5.3	/	7.6	62.7*	-2.6	41.2	44.0*	59.1*
Cn1c(-c2c(N)n(CCCc3ccccc3)c3nc4ccccc4nc23)nc2ccccc21	0.3	-21.9	-13.2	38.3*	-2.8	75.1*	51.5*	54.7*
COC(=O)/C(=C\Nc1ccc(Cl)c2ccccc12)c1ncc(C(F)(F)F)cc1Cl	-3.1	-21.9	-11.4	5.6	-1.3	2.7	/	/
CN(c1ccccc1C(=O)N1CCN(c2ccccc2)CC1)S(C)(=O)=O	-1.9	6.8	-6.9	0.2	-2.1	-16.0	/	/
CCCN(CCC)CC(O)Cn1cc(/C=C/C(=O)c2cccs2)c2ccccc21 (stereo not given)	0.9	/	/	53.0*	-5.0	/	31.9*	44.0*
Cc1ccc(-c2nc(SCC(=O)NCC3CCCO3)c(-c3ccccc3)[nH]2)cc1 (stereo not given)	-1.3	/	/	13.8	-3.0	/	/	/
Cn1c(-c2c(N)n(CCc3ccccc3)c3nc4ccccc4nc23)nc2ccccc21	0.2	-15.0	-7.7	36.1*	-2.2	58.8*	45.1*	54.1*
COc1cccc(Cn2c(NCc3ccco3)nc3c2c(=O)n(C)c(=O)n3C)c1	-0.9	4.6	/	27.5*	0.1	/	19.2	3.3
